Screening data (PubChem)
esBAF inh = SWI/SNF esBAF complex inhibition | mouse ES cells, Bmi1-luciferase knock-in reporter, 24 h; 100% = twice the neutral-well signal | reporter increase, % at 12.5 µM | 2% of 350,000 active | AID 602393; in the data active = activation above about 40%; inconclusive = no clear call, values can overlap the other calls;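 also: 0% = median of the plate's neutral control wells and 100% = double that signal; a rise in the Bmi1 reporter signal indicates esBAF inhibition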
Wnt bcat act = activates Wnt/beta-catenin signaling in a reporter cell assay; activator, plate reader; activation, % at 9.35 µM; 1.2% of 300,000 active; AID 743398; in the data active = activation above about 30%, passing the limit was not always enough; inconclusive = no clear call, values can overlap the other calls;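 also: 0% = neutral control wells and 100% = positive control wells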
MITF act = activators of MITF-driven TRPM1 promoter activity in SK-MEL-5 cells; SK-MEL-5 TRPM1-promoter luciferase, 24 h; % of positive control, neutral wells = 0; activation, % at 12.5 µM; 0.75% of 300,000 active; AID 588334;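 active = mean activation of at least 80% with every replicate also reaching 80%; inconclusive = mean reaches 80% but some replicate falls short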;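 also: 0% = neutral control wells and 100% = parthenolide positive control wells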
GAA850 FXN act = frataxin GAA850 promoter activation | HEK293 lucGAA850 FXN promoter luciferase reporter, 24 h; percent of 10 µM SAHA response | 0.56% of 360,000 active | activation, % at 6 µM | AID 540364;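 active = activation above the average of all compounds screened plus 3 SD, cutoff fixed separately per campaign, cut at about 7.5% in these data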;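 also: 0% = DMSO wells and 100% = 10 µM SAHA wells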
Active calls of the source: *; ? = inconclusive; . = not tested or not shown. The list is not random: actives were taken first. Their share in the collection is about 2.8%.

SMILES	esBAF inh	Wnt bcat act	MITF act	GAA850 FXN act
O=C(C[C@H]1CC[C@@H]2[C@H](COC[C@H](O)CN2S(=O)(=O)c2ccccc2)O1)NCc1ccc2c(c1)OCO2	3	.	.	.
Cc1cc(OCC(=O)N(C)C2CCCCC2)cc(C)c1Cl	.	-1	45	5
COCC#Cc1ccc2c(c1)O[C@H](CN(C)C(=O)C1CCC1)[C@@H](C)CN([C@H](C)CO)S2(=O)=O	1	.	.	.
Cc1noc(C)c1NC(=O)N(C)C[C@@H]1Oc2ccc(NC(=O)C3CC3)cc2C(=O)N([C@@H](C)CO)C[C@H]1C	-4	.	.	.
CC=Cc1ccc2n(c1=O)C[C@H]1[C@H](CO)[C@@H](C(=O)NCC(F)(F)F)N(C(=O)c3cccnc3)[C@@H]21 (mixture of isomers)	2	.	.	.
C[C@@H]1CN([C@H](C)CO)C(=O)c2cccc(NC(=O)C3CCCCC3)c2O[C@H]1CN(C)Cc1ccc(-c2ccccc2)cc1	-1	.	.	.
S=C(N/N=C/c1ccc(Br)cc1)N1CCCCC1	50*	-3	.	5
CCn1c2ccccc2c2nc3ccccc3nc21	11	.	.	9.3*
CCOc1ccc(C2=NNC(c3cccs3)=Nc3ccc(OC)cc32)cc1OCC	-3	-4	-1	4
Nc1ccc(C(=O)OCCCc2nc3ccccc3[nH]2)cc1	2	0	-10	5
COc1ccc(NC(=O)Nc2nnc(-c3ccncc3)s2)cc1	.	-1	30	-2
O=[N+]([O-])c1ccc(NC(=S)N2CCCC2)cc1	9	-1	.	1
C[C@@H]1CN([C@H](C)CO)C(=O)c2cc(-c3ccc(F)cc3)cnc2O[C@@H]1CN(C)C(=O)c1ccccc1F	-1	.	.	.
COc1cccc(-c2nnc(-c3ccc(C(F)(F)F)cc3)o2)c1OC	53*	.	.	1
C[C@@H]1CN([C@@H](C)CO)C(=O)c2cc(NC(=O)Nc3cccc4ccccc34)ccc2O[C@@H]1CN(C)C(=O)Nc1ccccc1	-3	.	.	.
O=C(Nc1nc2c(F)cc(F)cc2s1)C1CC1	49*	15	.	3
c1ccc(-n2nnc3ccccc32)nc1	61*	.	76	3
Cc1ccc(NC(=O)CC2SC(=O)N(c3ccccc3)C2=O)cc1 (centres undefined)	.	33*	-11	1
c1ccc2sc(N3CCCCC3)nc2c1	49*	16	47	5
C[C@H]1CN([C@@H](C)CO)C(=O)c2cc(C#Cc3ccccn3)cnc2O[C@@H]1CN(C)CC1CCCC1	-1	.	.	.
CCC(C)NC(=O)c1ccc2nc(Cc3ccc(OC)cc3)oc2c1 (centres undefined)	12	-1	11	1
Cc1ccc(C(=O)COC(=O)c2cccc(O)c2)s1	62*	40*	54	3
CSc1nnc(NC(=O)c2ccc(S(=O)(=O)N(C)C)cc2)s1	.	40*	5	3
CN(C)/C=C1/N=C(c2ccccc2)OC1=O	15	0	.	1
Cc1[nH]n(-c2cccc(Cl)c2)c(=O)c1C=NC12CN3CN(CN(C3)C1)C2	-1	.	8	2
SMILES	esBAF inh	Wnt bcat act	MITF act	GAA850 FXN act
O=C(CCNC(=O)c1ccc(Br)cc1)Nc1cccc(S(=O)(=O)N2CCCC2)c1	5	-3	-5	1
COc1ccc(C(=O)N2CCc3ccc(NC(=O)c4ccccn4)cc3C2)cc1F	52*	14	45	1
CC(=O)Nc1ccc2nc(NC(=O)c3ccco3)sc2c1	10	16	19	4
COc1ccccc1OCCCC(=O)Nc1nccs1	82*	6	59	2
CC(C)(C)c1cnnn1-c1ccc(NC(=O)c2ccc3c(c2)OCO3)cc1	44*	.	32	2
CCc1nc(C)cn1S(=O)(=O)c1ccc2c(c1)OCCO2	-3	1	-6	0
CC(C)C#Cc1cnc2c(c1)C(=O)N([C@H](C)CO)C[C@@H](C)[C@H](CN(C)Cc1ccccn1)O2	5	.	.	.
NNC(=O)c1ccc(COc2ccc3c(c2)CCC3)cc1	.	11	17	2
Oc1ccc(/C=N/Nc2nc(-c3cccnc3)nc3ccccc23)c(O)c1	58*	1	16	-4
CCc1ccc(OC(=O)Nc2ccccc2)cc1	-5	23	92*	6
C[C@H](CO)N1C[C@H](C)[C@H](CN(C)Cc2ccc(-c3ccccc3)cc2)Oc2c(NS(=O)(=O)c3cccs3)cccc2C1=O	-4	.	.	.
COc1ccc(/C=C/C(=O)Nc2ccc3c(c2)CCC3)cc1OC	47*	.	29	3
O=S(=O)(N[C@H]1CC[C@@H](CCn2cc(-c3cccc(F)c3)nn2)O[C@@H]1CO)c1ccc(Cl)cc1	11	.	.	.
Cc1cccnc1NC(=O)c1ccc2c(c1)OCCO2	.	-2	38	3
CN1C(=O)c2cc(NC(=O)c3cccs3)ccc2OC[C@H]2O[C@H](CC(=O)O)CC[C@@H]21	-1	.	.	.
CCC(=O)N1N=C(c2cccs2)CC1c1ccc(C)cc1 (centres undefined)	1	1	11	3
COc1ccc(NC(=O)N2CCCc3ccccc32)cc1	41*	54*	23	1
COc1ccc(-c2coc3cc(OC4OC(CO)C(O)C(O)C4O)cc(O)c3c2=O)cc1 (centres undefined)	20	56*	?	3
Cc1csc(NC(=O)c2cc(C)oc2C)n1	63*	.	60	2
CO[C@H]1CN(C)C(=O)c2ccc(NC(=O)NC(C)C)cc2OC[C@@H](C)N(C(=O)NC(C)C)C[C@H]1C	-4	.	.	.
Cc1occc1C(=O)NNC(=O)c1ccccc1F	.	37*	26	3
CC1Cc2ccccc2N1C(=O)/C=C/c1cccc(F)c1 (centres undefined)	90*	14	96*	5
Cc1cc(OCc2nc3ccccc3s2)ccc1N	4	41*	.	6
CC=Cc1ccc2n(c1=O)C[C@H]1[C@H](CO)[C@@H](C(=O)NCc3ccccc3)N(Cc3cncnc3)[C@@H]21 (mixture of isomers)	-2	.	.	.
Cc1ccc(S(=O)(=O)N(C)C[C@H]2Oc3ccc(NC(=O)Cc4cn(C)c5ccccc45)cc3CC(=O)N([C@H](C)CO)C[C@H]2C)cc1	9	.	.	.
SMILES	esBAF inh	Wnt bcat act	MITF act	GAA850 FXN act
CN(CCC#N)C(=O)CSc1ncnc2sc(-c3ccccc3)cc12	.	6	55	4
COc1ccccc1NC(=O)C(=O)NCCC1CCCCN1S(=O)(=O)c1ccccc1 (centres undefined)	-5	0	-11	0
C=CCn1c(O)c(N=Nc2ccccc2[N+](=O)[O-])c2ccccc21	58*	1	.	1
CCC(=O)N1C[C@H]2[C@@H](c3ccccc31)[C@@H](CO)N2C(=O)CC1CC1	-5	.	.	.
C#CCN1C(=O)S/C(=C/C=C/c2ccc(N(C)C)cc2)C1=O	79*	45*	32	4
O=C(NCCc1cccs1)C1CC(c2c(Cl)cccc2Cl)=NO1 (centres undefined)	80*	6	16	-2
CC1(C)CC(=O)C=C(c2ccc(-c3ccc(S(C)(=O)=O)cc3)cc2)C1=O	65*	-1	.	-2
C[C@H]1CN([C@@H](C)CO)C(=O)c2cc(-c3ccc(C#N)cc3)cnc2O[C@@H]1CN(C)Cc1cncnc1	-3	.	.	.
Cn1c(C(=O)NCc2ccccc2)cc2oc3ccccc3c21	59*	10	44	-3
